Data published in PubChem BioAssay.

Each compound was assayed against Left-right determination factor 2 (Homo sapiens) (UniProt O00292) (assay: small molecules binding LEFTY2 protein – biochemical, small-molecule microarray, 635 nm fluorescence scan, primary screen (AID 1110)). Conditions: higher = more signal.
Left-right determination factor 2 (Homo sapiens), sequence (O00292 whole entry, looked up): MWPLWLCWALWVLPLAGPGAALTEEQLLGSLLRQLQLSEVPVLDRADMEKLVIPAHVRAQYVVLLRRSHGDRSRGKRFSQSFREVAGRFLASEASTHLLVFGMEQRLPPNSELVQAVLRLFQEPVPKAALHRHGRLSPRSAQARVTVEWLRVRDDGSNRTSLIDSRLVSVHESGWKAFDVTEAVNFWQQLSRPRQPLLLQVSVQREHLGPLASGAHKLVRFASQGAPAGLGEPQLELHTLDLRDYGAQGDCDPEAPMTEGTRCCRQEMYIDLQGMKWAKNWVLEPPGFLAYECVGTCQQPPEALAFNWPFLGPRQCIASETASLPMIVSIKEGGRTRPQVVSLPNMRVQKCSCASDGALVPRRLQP
In the case of `C=CCC(OC(C)=O)[C@@H]1[C@@H](N(Cc2cc3ccccc3o2)C(=O)c2ccc(C)cc2)c2cc(OCCCO)ccc2N1C(=O)c1ccc2ccccc2n1` (stereo not given in full), the composite z-score is reported as 0.21. With `CC(C)NC(=O)[C@@]1(Cc2ccccc2I)c2ccccc2C(=O)N(C2CCCCC2)[C@H]1c1ccc(CO)cc1` the composite z-score was 0.398. With `C=C[C@H](OC)[C@@H](OC(=O)Nc1ccc(SC)cc1)c1ccc(OC)c(O)c1` the composite z-score was -0.784. `CCc1cccc(NC(=O)O[C@H]2[C@H](OC(=O)Nc3ccccc3)[C@@H](OC(=O)Nc3ccccc3)[C@@H](OC)O[C@@H]2CO)c1` was tested, and the composite z-score was 0.273. `COCCOC(=O)N1C(=O)[C@@]2(c3cc(C#CCC(C(=O)OC)C(=O)OC)ccc31)[C@H](C(=O)N1CCN(c3ncccn3)CC1)[C@H]1C(=O)O[C@H](c3ccccc3)[C@H](c3ccccc3)N1[C@@H]2c1ccc(O)cc1` showed a composite z-score of 0.394. With `COc1ccc(-c2cc3c(c(-c4ccccc4)n2)[Si](C(C)C)(C(C)C)O[C@H]3c2ccccc2)cn1` the composite z-score was -0.152. Work on `CCC(=O)[C@]12O[C@@]3([C@@H]4C(=O)OCC[C@@H]41)N(Cc1ccccc1)C(C)=C(C(=O)OC)[C@@H](c1ccccc1)N3C2=O` yielded a composite z-score of 0.271. For `CO[C@@H]1COC(=O)[C@H](C)NC(=O)CC=C[C@@H](C)[C@H](NS(=O)(=O)c2ccc(C)cc2)COC(=O)CC=C[C@@H]1C`, the composite z-score was 0.46. `CC(=O)Nc1ccc([C@H]2[C@H](C)CC[C@H]3C(=O)N4[C@@H](CC[C@@H](C)[C@@H]4c4ccc(NC(C)=O)cc4)C(=O)N32)cc1` gave a composite z-score of 0.72. With `C=CCN(C(=O)C1N(c2ccc(CCO)cc2)C(=O)C2C(C(=O)O)C3C=CC21O3)C(C)(C)C` (stereo not given) the composite z-score was -2.38.
